For 40 compounds, growth results are on record in PubChem BioAssay (NCI).

SMILES strings stand for the structures. Compounds without any hit were thinned out: in the full panel of roughly 83,000, 20% have a hit.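 Values shown are percent growth following 48 h exposure of cells in 96-well plates to a single concentration of compound; below 10 was considered active.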 Active and inactive are the calls of the source.

The assay has as its system LOX IMVI melanoma. In words: NCI-60 one-dose screen, 48 h (100 = growth as untreated, 0 = no growth, -100 = all killed). Particulars: 10 µM unless noted. How it is done:
Growth inhibition of the LOX IMVI human tumor cell line is measured as a screen for anti-cancer activity. Cells are grown in 96 well plates and exposed to the test compound for 48 hours. Compounds are tested at a single concentration, which is 10^-5 M for most compounds. The reported endpoint is percent growth (GI% or GIPRCNT), where numbers from 0 - 100% represent growth inhibition, and numbers from -100% - 0 represent cell death. For example, a value of 40 represents 60% growth inhibition. A value of 0 means no net growth occurred over the course of the experiment. A value of -40 indicates 40% of cells at the beginning of the experiment died by the end of the experiment. A value of -100 means all cells are dead at the end of the experiment.
NCI-60 Human Tumor Cell Lines Screen was performed using the standard one-dose NCI protocol, which is described in more detail at https://dtp.cancer.gov/discovery_development/nci-60/default.htm.
Compounds with GIPRCNT values below 10 were considered active. Activity score was based on GIPRCNT using the following formula: […]
Score is 0 for GIPRCNT values of 100 or above, 50 for GIPRCNT values of 0, and 100 for GIPRCNT values of -100.
For `COc1c(B(O)O)cccc1-c1nc2c(F)cc3[nH]ncc3c2c2c1CCCC2`, the growth was -35.2% (active). Regarding `COc1ccc(Nc2nnc(-c3ccc(OC)c(OC)c3)o2)cc1`, the growth is 59.2% (inactive). Consider `COc1ccc(C(C)=O)cc1S(=O)(=O)Nc1c(N)nc(SC)[nH]c1=O`, for which the growth is 96.3% (inactive). On to `CN1CCc2nc3sc(C(N)=O)c(N)c3c(-c3cccs3)c2C1`, for which the growth was 7.95% (active). As for `C#CCOc1cccc(Nc2ncnc3ccc(NC(=O)C=C)cc23)c1`, the growth is 41.1% (inactive). As for `Clc1cccc(Nc2ncnc3ccc(-c4cnc5[nH]ccc5c4)cc23)c1`, the figure is 86.2% (inactive). As for `COc1ccc(Nc2ncc(Br)c(NCCCNC(=O)c3cccs3)n2)cc1`, the growth was 14.6% (inactive). The same measure for `CCN(CC)CCn1c2ccc(OC)cc2c2sc3cc(OC)ccc3c(=O)c21`: -75% (active); for `CCN(C)S(=O)(=O)Nc1cccc(Nc2ncnc3cc(NC(=O)CCl)ccc23)c1Cl`: -79% (active); for `O=C(/C=C/c1cn(-c2ccccc2)nc1-c1ccc(Cl)cc1)c1ccc(F)cc1`: 68.7% (inactive). Take `CC(C)c1ccc(-n2c(=S)[nH]c3sc4cc(O)ccc4c3c2=O)cc1`: the growth is 96.9% (inactive). Turning to `COC1=CC(c2ccc[nH]2)=N/C1=C\c1[nH]c(C)c(CC(=O)OCc2ccccc2)c1CCC(=O)OCc1ccccc1`, the growth was -80.7% (active). As for `CN1CCN(c2cc(Nc3cc(C4CC4)[nH]n3)nc(Nc3ccc(CC(=O)NCc4cccc(F)c4)cc3)n2)CC1`, the figure is -28.4% (active). `COc1ccc(OC)c(-c2nc(SCC(=O)c3ccc(C#N)cc3)[nH]c(=O)c2C#N)c1`: the growth is 94.7% (inactive). As for `O=C(N/N=C/c1c(Cl)cccc1Cl)c1cccnc1Nc1cccc(C(F)(F)F)c1`, the figure is 25.8% (inactive); as for `COC(=O)[C@]1(C)CCC[C@]2(C)[C@H]3C[C@H]4C(C(C)C)=C[C@]3(CC[C@H]21)[C@@H]1C(=O)CC[C@H](OCCC#N)[C@@H]14`, 90.3% (inactive). With `CCCNc1nc2ccccc2c2c1S(=O)(=O)c1ccc(Cl)cc1C2=O`, the growth was 4.45% (active). As for `NC(=O)c1cc(I)ccc1NC(=O)/C=C/c1ccccc1`, the figure is 35.1% (inactive); as for `COc1cccc(/C=C2\COc3ccc(O)c(O)c3C2=O)c1`, -82.3% (active). On to `C=C1C(=O)O[C@H]2[C@H]1CC/C(COC(=O)/C=C\C(=O)NCc1ccc(Cn3c(=O)sn(CCI)c3=O)cc1)=C\CC[C@@]1(C)O[C@@H]21`, for which the growth is 14% (inactive). The same measure for `COc1ccc2c(c1)N(CCO)C1=C(C(=O)OC1)C2c1cccc(F)c1` (stereo not given): 27.5% (inactive); for `O=C(/C=C/c1ccccc1)Nc1ncc(Cc2ccccc2Cl)s1`: 21.3% (inactive). In the case of `C=CCOC(=O)Nc1cccn([C@H](Cc2ccccc2)C(=O)NCCC(C)C)c1=O`, the growth is 90.8% (inactive).

Take `CS(=O)(=O)Nc1cc(-c2ccc3ncnc(Nc4ccc5c(cnn5Cc5cccc(F)c5)c4)c3c2)cnc1Cl`: the growth is -44.8% (active). Consider `CS(=O)(=O)Nc1cc(-c2ccc3ncnc(Nc4ccc5c(cnn5Cc5ccc(F)cc5)c4)c3c2)cnc1Cl`, for which the growth is 18.3% (inactive). As for `C=CC(=O)N1CCN(c2cccc(Oc3nccc(Nc4nnc(-c5ccc(Br)cc5)s4)n3)c2)CC1`, the figure is 59% (inactive).

With `CCCCCOC(=O)c1c(C)[nH]c(/C=C2\N=C(c3ccc[nH]3)C=C2OC)c1C`, the growth is -99.7% (active).

Take `CCOC(=O)c1c(NC(=O)c2ccc(Cl)cc2)sc2c(CN(C)C)c(O)ccc12`: the growth is 60.6% (inactive).

On to `Nc1ncnc2c1C(c1ccc(Br)cc1)c1sc3c(F)cccc3c1O2` (stereo not given), for which the growth is 82.9% (inactive). For `Nc1cnc(C(=O)NNc2nc3cc(F)ccc3n3cccc23)cn1`, the growth is 22% (inactive). Consider `Nc1ncnc2c1c(-c1cccc(Cl)c1)nn2CC(=O)N1CCOCC1`, for which the growth was 103% (inactive). For the compound `COc1cc(-c2nc3sccn3c2-c2ccnc(NCCNS(=O)(=O)c3ccccc3)n2)ccc1F`, the growth is 41.4% (inactive).

With `CCCCNC(=O)CC1=C(C)/C(=C/c2[nH]c(-c3ccc[nH]3)cc2OC)N=C1C`, the growth is -36.9% (active). For `O=c1[nH]c(Cc2nc3ccccc3s2)nc2cc(Br)ccc12`, the growth was 27.8% (inactive). Take `COc1cc(-c2cncn2-c2ccc(-c3nc4ccc(F)cc4s3)cc2)ccc1F`: the growth is 86.7% (inactive). As to `COc1cc(-c2nccc3[nH]c(-c4ccc5cc[nH]c5c4)nc23)cc(OC)c1OC`, the growth was -67.5% (active).

On to `CCOc1ccc(NC(=O)CSc2oc(-c3ccccc3)nc2S(=O)(=O)c2ccc(C)cc2)cc1`, for which the growth is 54.1% (inactive). For `CC1CCN(S(=O)(=O)c2ccc(S(=O)(=O)N3CCCC(c4nc5c(nnn5Cc5cccc(Cl)c5)c(=O)[nH]4)C3)cc2)CC1` (stereo not given), the growth is 42.4% (inactive). `O=C(Nc1nc2ccc(C(=O)N3CCN(/C=C/c4ccccc4)CC3)cc2s1)c1ccc(NCCc2ccccc2)c([N+](=O)[O-])c1`: the growth was 47.4% (inactive).

Regarding `Cc1cc(N2CCN(CCNc3ccnc4cc(Cl)ccc34)CC2)nc(N2CCOCC2)n1`, the growth is 13.7% (inactive).
